Compounds with a hit are over-represented: about 22% of the library has one in this group of screens.
Pf growth 96h = Primary qHTS for delayed death inhibitors of the malarial parasite plastid, 96 hour incubation. AID 504834, 2011. 320,000 compounds, 6.9% hits. Potency, µM (top dose mostly 28.7 µM), inactives show at the highest dose activity change, negative = inhibition, most hits filed as inhibitors. P. falciparum luciferase reporter growth, 96 h; also: potency is read from the fitted curve at half-maximal effect; % is scaled to controls: 0 for no effect and ±100 for the full control effect
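Two-generation exposure (96 h) targets delayed-death phenotype. Reporter parasites carrying integrated firefly luciferase, in red cells at 2% hematocrit and 0.05% parasitemia final, kept at 37 C, 5% CO2; luminescence loss indicates inhibition.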
LmPK inh = qHTS Assay for Inhibitors of Leishmania Mexicana Pyruvate Kinase (LmPK). Q27686. Potency, µM (titrated, usually from 57.5 µM), without a hit: at the top dose activity change, negative = inhibition, hits mostly inhibitors. purified LmPK, Kinase-Glo ATP luminescence, 1 h. 290,000 compounds, 0.37% hits; also: potency is read from the fitted curve at half-maximal effect; % is scaled to controls: 0 for no effect and ±100 for the full control effect
Target sequence (Q27686 whole entry, looked up): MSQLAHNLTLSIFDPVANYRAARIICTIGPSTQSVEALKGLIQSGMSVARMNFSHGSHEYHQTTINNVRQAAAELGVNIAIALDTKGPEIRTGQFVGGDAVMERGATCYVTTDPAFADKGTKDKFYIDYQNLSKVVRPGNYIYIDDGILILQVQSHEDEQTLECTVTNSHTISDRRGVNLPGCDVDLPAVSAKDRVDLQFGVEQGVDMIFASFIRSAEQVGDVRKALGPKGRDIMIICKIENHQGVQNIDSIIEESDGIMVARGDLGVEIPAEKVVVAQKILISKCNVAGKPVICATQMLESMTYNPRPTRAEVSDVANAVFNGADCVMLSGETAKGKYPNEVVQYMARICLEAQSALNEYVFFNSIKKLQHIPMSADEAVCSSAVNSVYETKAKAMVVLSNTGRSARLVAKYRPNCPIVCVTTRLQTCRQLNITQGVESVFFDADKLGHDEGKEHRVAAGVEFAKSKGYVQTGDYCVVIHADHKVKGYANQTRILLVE
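Purified LmPK (0.1 nM) converted ADP (0.1 mM) to ATP with PEP (0.5 mM) in imidazole buffer pH 7.2 with KCl and MgCl2, 1 h at room temperature. ATP was read by Kinase-Glo luminescence; data normalized to uninhibited and no-enzyme controls.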
Pf growth 48h = Primary qHTS for delayed death inhibitors of the malarial parasite plastid, 48 hour incubation; AID 504832, 2011; 310,000 compounds, 5.9% hits; P. falciparum luciferase growth in erythrocytes, 48 h; Potency, µM (doses to about 28.7 µM), for inactives: at the top dose activity change, negative = inhibition, most hits filed as inhibitors; also: potency is read from the fitted curve at half-maximal effect; % is scaled to controls: 0 for no effect and ±100 for the full control effect
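Firefly luciferase activity from engineered P. falciparum reports growth; inhibitors lower the luminescent signal. Cultures contained 2% hematocrit erythrocytes at 0.1% final parasitemia.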
Shiga toxin inh = A qHTS for Small Molecule Inhibitors of Shiga Toxin. Vero cells, Shiga toxin protein synthesis inhibition reporter. inhibition, % at 38.7 µM. 290,000 compounds, 9.2% hits; in the data active = inhibition mostly above about 28%, no sharp cut-off; inactive = mostly below about 43%; also: 0% is about no effect
CHX counter-1 = Cycloheximide Counterscreen for Small Molecule Inhibitors of Shiga Toxin | cell reporter, cycloheximide protein synthesis inhibition counterscreen | max response, % | 300,000 compounds, 12% hits; in the data active = max response mostly above about 13%, no sharp cut-off; inactive = mostly below about 14%; also: read at 38.3 µM for the half of the compounds with a filed dose; 0% is about no effect
CHX counter-2 = Cycloheximide Counterscreen for Small Molecule Inhibitors of Shiga Toxin (Confirmatory); shares compounds with Shiga toxin inh; Cycloheximide counterscreen, protein synthesis reporter, Shiga toxin assay; Potency, µM (titrated, usually from 38.3 µM), inactives show at the top dose activity (activation), most hits filed as activators; 510 compounds, 3% hits; calls by dose curve; also: potency is read from the fitted curve at half-maximal effect; 0% is about no effect
Starred values were filed as active, the others as inactive; ? = inconclusive; nt = not tested or not shown; + = active, no number; ! = repeats disagree; [ ] = remark or other dose. Unless noted, calls follow the shape of the dose curve; as a rule, active = well fitted inhibition curve with a large enough effect; inconclusive = small, poorly fitted or top-dose-only effect, or another doubt; inactive = no such curve, though single readings can be large or run the other way.

SMILES	Pf growth 96h	LmPK inh	Pf growth 48h	Shiga toxin inh	CHX counter-1	CHX counter-2
Nc1cc(N)nc(SCC(=O)Nc2ccc(Br)cc2Cl)n1	nt	2%	26%	48*	14	?
COc1ccc(-n2nc(C(=O)NCC(=O)NCCCN3CCOCC3)c3ccccc3c2=O)cc1OC	-12%	-1%	5%	-13	-4	nt
CCCc1cc(=O)oc2cc(C)cc(OCC(=O)NCc3ccccn3)c12	2.6µM*	5%	?	122*	12	-3%
CCn1c(SCC(=O)Nc2cc(C)on2)nnc1-c1cccc(C)c1	?	3%	3%	93*	1	-5%
O=C(Nc1ccccc1Cl)Nc1cccnc1Cl	?	1%	14%	25	15	nt
O=C(O)C1CC(CCCP(=O)(O)O)CCN1 (stereo not drawn)	nt	nt	nt	2	9	nt
CCOC(=O)C1(Cc2cccc(Cl)c2)CCCN(C(=O)c2cn[nH]c2)C1 (stereo not drawn)	7%	3%	?	1	-2	nt
O=C(Cn1ncc2c(=O)oc3ccccc3c21)N(Cc1ccco1)C1CCCCC1	?	6%	3%	48*	1	-2%
O=C(NC1CC2CCCC(C1)N2C(=O)Nc1ccccc1F)C1CC1 (stereo not drawn)	55%	-5%	11%	-10	-9	nt
CCCC(=O)Nc1cnc(NC(=O)c2cccc(F)c2)cc1C	nt	?	37%	67*	4	1.6µM*
Cc1ccc2oc3nc(C)c(C(=O)Nc4cccc(C(F)(F)F)c4)cc3c(=O)c2c1	38%	-3%	62%	30	9	nt
CN(C)c1ccc(C(=O)NNC(=O)c2ccc(Cl)cc2)cc1	53%	0%	24%	12	12	nt
O=C(NCc1ccccc1Cl)c1cnc2ccccc2n1	12%	5%	-10%	46*	-1	7%
Cc1c(C(=O)N2CCN(C/C=C/c3ccccc3)CC2)oc2c(F)cccc12	15%	nt	-12%	nt	nt	nt
Cc1cc2oc(=O)cc(CN3CCC(C)CC3)c2c(C)c1Cl	-7%	-1%	-5%	-2	12	nt
Cc1ccc(NC(=O)C(C)N=C2NS(=O)(=O)c3ccccc32)cc1 (stereo not drawn)	30%	6%	-35%[5.75 µM]	35*	8	-2%
CCCCC1CCC(c2nc(-c3cccnc3)no2)CC1 (stereo not drawn)	64%	16%	?	-16	15	nt
Cc1cccc(Cn2nc(C)c(NC(=O)c3ccc(F)cc3)c2C)c1	?	-2%	-21%	-11	1	nt
CSc1nnc2n(C3CCCCC3)c(=O)c3c4c(sc3n12)CCCC4	-7%	0%	3%	31	-1	nt
COc1ccccc1N(CCC#N)C(=O)CSc1nc(-c2ccccc2)cn1N	?	4%	?	75*	-2	0%
CCc1ccc(C(C(=O)NC2CCCCC2)N(C(=O)c2csnn2)C2CC2)cc1 (stereo not drawn)	-3%	8%	-23%	-9	2	nt
COc1ccc(C2=NOC(C(=O)NC(C)C)C2)cc1 (stereo not drawn)	?	-4%	62%	26*	2	1%
O=C(Nc1ccc2oc(-c3ccccc3)nc2c1)c1ccc2c(c1)OCCO2	101%	-1%	8%	43*	15	?
CNC(=O)CN(c1cc(OCCOC)c(Cl)cc1Cl)S(=O)(=O)c1ccccc1	?	-2%	283%	8	14	nt
COc1ccccc1NC(=O)COc1ccc(C(=O)NC2CCCc3ccccc32)cc1OC (stereo not drawn)	?	3%	?	-7	-3	nt
SMILES	Pf growth 96h	LmPK inh	Pf growth 48h	Shiga toxin inh	CHX counter-1	CHX counter-2
O=C(COc1ccc(Br)cc1CNCCc1ccccc1)NCc1ccccc1	?	0%	?	40*	12	2%
NC(=O)Cc1ccc(C(=O)c2ccccc2F)s1	60%	-2%	11%	38*	15	0%
COCCOC(=O)c1c(C)oc2ccc(OC(=O)c3ccco3)cc12	15%	3%	26%	+	12	5%
CC(=O)N1CCc2cc(S(=O)(=O)NC(CC(C)C)C(=O)Nc3ccc4c(c3)OCCO4)ccc21 (stereo not drawn)	34%	-3%	-10%	79*	7	1%
O=C(c1ccco1)N1CCN(c2nc(C3CC3)nc3c2nnn3Cc2ccccc2Cl)CC1	-6%	5%	6.6µM*	+	6	1%
CC1Oc2ccccc2N(CC(=O)N2CCCCCC2)C1=O (stereo not drawn)	22%	-5%	9%	-17	7	nt
C[C@@H](NC(=O)c1nc[nH]c1C(=O)N(C)Cc1ccccc1)c1ccccc1	15%	nt	-13%	nt	nt	nt
Cc1nnc(SCC(=O)Nc2cc(-c3cc(C)c(C)cc3C)nn2-c2ccccc2)s1	?	1%	?	10	-2	nt
O=C(COCc1cc(-c2ccc3c(c2)OCO3)on1)N1CCN(c2ccccc2)CC1	10µM*	-4%	-12%	40*	7	1%
Cn1nccc1C(=O)Nc1sc2c(c1C#N)CCCC2	24%	1%	25%	16*	16	?
CC(C)NC(=O)c1ccc(OC2CSC2)cc1	34%	2%	17%	29*	-3	?
Cc1ccc2nc(-c3ccccc3)cc(C(=O)NCC3CCCO3)c2c1 (stereo not drawn)	2%	4%	7%	40*	10	1%
Cc1ccccc1-c1nnc(SCC#N)o1	2%	4%	28%	33*	10	1%
O=C1Cc2cc(NS(=O)(=O)c3ccc([N+](=O)[O-])cc3)cc3c2N1CCC3	10%	nt	-8%	nt	nt	nt
C[C@H](O)C(=O)Nc1c(I)c(C(=O)NC(CO)CO)c(I)c(C(=O)NC(CO)CO)c1I	6%[12.8 µM]	nt	7%[12.8 µM]	nt	nt	nt
O=C(NCc1ccccc1)C1CCCC1	7%	-6%	?	21*	6	4%
CCOC(=O)C1(CCCc2ccccc2)CCN(C(=O)CCn2cncn2)CC1	77%	-5%	9%	39*	8	3%
O=C(COCc1cc(-c2ccc3c(c2)OCO3)on1)Nc1cccnc1	-11%	-3%	10%	3	12	nt
Cc1cc(C)c2nc(-c3ccccn3)cc(C(=O)NCc3ccco3)c2c1	1%	1%	-2%	10*	17	?
CSCC[C@H](NC(=O)C1CCCC1)c1nc2ccccc2[nH]1	6%	-1%	5%	-10	-1	nt
Cc1ccccc1CSCC(=O)Nc1ccccc1-c1ccccc1	29%	0%	?	-5	-1	nt
Cc1cc(NC(=O)CSc2nc(C(C)C)nc3c2c(=O)n(C)c(=O)n3C)no1	?	2%	?	14	-2	nt
